# Source: PubChem BioAssay AID977622 (Broad Institute, 2014)
# Hit rate of the full screen: of about 1,900 compounds, fewer than 10 were called active. Roughly 39% stayed inconclusive and do not appear here.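 Rule for the calls: active = Green signal of the normal strain falls at least twice as much as red signal of the resistant mutant, with overall culture growth loss under a set limit; inconclusive = no clear call, values can overlap the other calls; inactive = the rest.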 The list is a sample of the results.
# Assays:
# [1] = growth inhibition of wild-type GFP E. coli, dose response, h38 mutant RFP, cherry-pick (AID 977622); conditions: activity change: E. coli mixed culture, total growth OD600 at 50 uM, at 50 µM
# [2] = tested on: E. coli h38 humanized mutant ribosome RFP fluorescence, mixed culture, 24 h; assay: as above; conditions: h38 mutant RFP at 50 uM; at 50 µM
Structure (SMILES),activity change [1] [%],outcome [1],activity change [2] [%]
COc1ccc(OC)c(NC(=O)COC(=O)CCNc2ccccc2OC)c1,-9.13,inactive,-0.869
Cc1ccc(NC(=O)c2ccc3c(c2)OCO3)cc1S(=O)(=O)N1CCOCC1,-35.8,inactive,-6.07
COc1ccc(NC(=O)CN(c2ccccc2OC)S(=O)(=O)c2cccs2)cc1Cl,-14.2,inactive,19
Cc1cccc(OCCC(=O)N(C)CC(=O)Nc2cccc3ccccc23)c1,-25.4,inactive,27.9
COCc1[nH]nc2c1C(c1ccc3c(c1)OCO3)N(c1ccc(OC)cc1)C2=O (stereo unspecified),1.74,inactive,–
O=C(c1cc(COc2ccc(F)cc2F)on1)N1CCCC(c2ccccc2)C1 (stereo unspecified),5.17,inactive,-5.01
CCOC(=O)Cc1csc(SCC(=O)Nc2cc(C)ccc2OC)n1,-33.1,inactive,38.6
CC(=O)Nc1cccc(OCc2ccc([N+](=O)[O-])cc2)c1,-10.5,inactive,-23.9
CC(CCc1ccccc1)NC(=O)CNC(=O)COc1ccccc1 (stereo unspecified),-14.6,inactive,9.58
O=S(=O)(NOCc1ccc(Cl)cc1)c1ccc(Cl)cc1,-42.8,inactive,-52
O=C(c1cccc2ccccc12)C1CCCN(C(=O)CCc2cnccn2)C1 (stereo unspecified),-12,inactive,-5.75
C[C@@H]1CN([C@@H](C)CO)C(=O)c2cc(NC(=O)Nc3cccc4ccccc34)ccc2O[C@@H](C)CCCCO[C@H]1CN(C)C,-2.41,inactive,-18
C[C@]12C(=O)N(c3ccc(F)cc3)C(=O)N1[C@@H]1c3ccccc3OC[C@@H]1[C@H]2c1ccccc1,-20.2,inactive,-13.6
O=C(O)c1cccc2c1-c1ccc([N+](=O)[O-])cc1C2=O,-0.103,inactive,-6.27
COc1ccc([C@H]2C[C@H](O)C[C@@H](CCn3cc(-c4ccccc4)nn3)O2)cc1,-21.6,inactive,19.3
O=C(Nc1ccc(F)cc1)N1CCCCN2[C@@H](CO)[C@H](c3ccc(-c4ccncc4)cc3)[C@@H]2C1,12,inactive,-0.029
Cc1ccccc1S(=O)(=O)N1C[C@H]2CON(C)[C@H]2C[C@H]1c1cccc(-c2ccc(C#N)cc2)c1,-28.1,inactive,-10.7
CC(=O)Nc1cccc(OCCCOc2cccc([N+](=O)[O-])c2)c1,-16.8,inactive,44.4
Nc1[nH]c(C(=O)c2ccccc2)c(-c2ccc3c(c2)OCO3)c1C(=O)NCCc1c[nH]c2ccccc12,-18.1,inactive,-20.2
Cc1ccc2nc(-c3ccc(Cl)cc3)c(Cc3ccccc3C(F)(F)F)n2c1,-10.5,inactive,37.7
CC(C)n1nnnc1C1c2ccccc2C(=O)N1CCOc1ccccc1 (stereo unspecified),-14.1,inactive,-9.39
Cc1occc1-c1nnc(SCC(=O)Nc2nc(-c3ccccc3)cs2)o1,-4.96,inactive,8.71
O=C(O)CC(CC(=O)Nc1ccc2ccccc2n1)c1ccccc1 (stereo unspecified),-7.83,inactive,7.39
CCOC(=O)c1cccc(OC(=O)CCNC(=O)c2ccc(Cl)cc2)c1,-36.4,inactive,-3.29
